Only some compounds are listed: those with a hit (about 1.7% of all), similar ones and a draw of the others.
F508del corr – F508del CFTR correction, initial screen, CFBE line, single point; CFBE cells, YFP halide quenching; stimulated with forskolin plus potentiator P3; % fluorescence drop versus neutral controls; activity (quench increase), % at 7.58 µM; 350,000 compounds, 0.36% hits; AID 720511, 2013;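 active = mean added fluorescence quench of at least 8% versus neutral control, with both replicates also reaching 8%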;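 note: cells transiently co-express mutant CFTR-F508del with the halide-sensitive YFP; corrector assay measuring rescue of mutant channel to the surface after 24 h compound exposure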
FGF22 binding-1 – binders of human FGF22 protein, primary screen, FGF22 synaptogenesis inhibitor project, biophysical, thermal shift, single point; recombinant FGF22 thermal shift, SYPRO orange fluorescence; percent of sucrose octasulfate shift, DMSO zero; activity (Tm shift, normalised), % at 9.99 µM; 340,000 compounds, 1.5% hits;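 active = mean Tm shift, scaled 0 neutral to 100 positive control, at about 1.3% or above, every replicate too, limit read from the data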
Target sequence (Q9HCT0 whole entry, looked up): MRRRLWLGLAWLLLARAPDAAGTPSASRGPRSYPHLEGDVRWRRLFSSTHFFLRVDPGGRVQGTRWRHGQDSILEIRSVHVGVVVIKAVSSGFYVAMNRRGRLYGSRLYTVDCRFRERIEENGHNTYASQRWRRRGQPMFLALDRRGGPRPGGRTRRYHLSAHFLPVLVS
Vif inh – HIV Vif self-association inhibitors, primary screen, imaging, HEK293T, single point. inhibition, % at 7.49 µM. 340,000 compounds, 0.35% hits. HEK293T cells, Vif self-association by quenched fluorescence, 24 h; in the data active = inhibition above about 50%, passing the limit was not always enough
FGF22 binding-2 – binders of human FGF22 protein, dose response, FGF22 synaptogenesis inhibitor project, biophysical, thermal shift, cherry-pick retest | recombinant FGF22 thermal shift, SYPRO orange fluorescence | thermal shift activity, °C (ΔTm) at 38 µM | AID 720646, 2013 | 1,000 compounds, 2% hits | shares compounds with FGF22 binding-1;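 active = fitted rise in melting shift crosses a set limit at or below the top valid dose tested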
TSA no protein – compound-only thermal shift signal without protein, dose response, artefact control for FGF22 binder project, biochemical, cherry-picked samples, RT-PCR instrument | AC50, µM (highest dose often 38 µM) | compound-only SYPRO orange thermal shift counter-screen, no protein | shares compounds with FGF22 binding-1 | AID 743019, 2013 | 1,000 compounds, 2% hits;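 active = rising signal whose fitted curve reaches the 0.54 level within the top valid dose, showing a melting point, actives reach about 13 µM in these data; inactive = the rest, including activity in the opposite direction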; note: value is where the raw curve crosses a fixed level and not half-maximal
Large screens that a line does not name were inactive (follow-up assays come after a bar, where shown).

COC(=O)c1cc(OC)c(OC)cc1NC(=O)c1ccccc1C	FGF22 binding-1 8.5 | FGF22 binding-2 inactive | TSA no protein inactive
CCC(=O)N1CC2(C1)[C@H](c1ccccc1)[C@H](CO)N2S(=O)(=O)Cc1ccccc1	FGF22 binding-1 16 (no result: Vif inh) | FGF22 binding-2 inactive | TSA no protein inactive
Cc1noc(C)c1NC(=O)N(C)C[C@@H]1OCCCC[C@H](C)Oc2ccc(NS(C)(=O)=O)cc2C(=O)N([C@@H](C)CO)C[C@H]1C	none (no result: Vif inh)
O=C(CN1CCOCC1)NCC[C@@H]1CC[C@H](NC(=O)c2ccccc2F)[C@@H](CO)O1	none (no result: Vif inh)
COc1ccc2cc(CCNC(=O)c3cc4ccccc4o3)c(=O)[nH]c2c1	FGF22 binding-1 1.8 | FGF22 binding-2 inactive | TSA no protein inactive
COc1cccc(NC(=O)N(C)C[C@@H]2Oc3cc(-c4ccccc4F)ccc3S(=O)(=O)N([C@H](C)CO)C[C@@H]2C)c1	FGF22 binding-1 4.0 (no result: Vif inh) | FGF22 binding-2 inactive | TSA no protein inactive
C[C@H]1CN([C@@H](C)CO)S(=O)(=O)c2ccc(C3=CCCCC3)cc2O[C@H]1CN(C)C(=O)C1CC1	none (no result: Vif inh)
C[C@H](CO)N1C[C@H](C)[C@H](CN(C)S(=O)(=O)c2ccccc2)Oc2ccc(NC(=O)Cc3ccccc3)cc2C1=O	none (no result: Vif inh)
O=C(C[C@H]1CC[C@H]2[C@@H](COC[C@@H](O)CN2C(=O)C2CC2)O1)NCc1ccncc1	FGF22 binding-1 6.3 (no result: Vif inh) | FGF22 binding-2 inactive | TSA no protein inactive
Cc1ccc(S(=O)(=O)N[C@@H]2CC[C@@H](CCNC(=O)Nc3ccc(Cl)cc3)O[C@@H]2CO)cc1	none (no result: Vif inh)
COc1ccccc1NC(=O)N[C@@H]1C=C[C@H](CC(=O)N[C@@H](C)c2ccccc2)O[C@H]1CO	none (no result: Vif inh)
CCNC(=O)C[C@H]1CC[C@@H]2[C@H](COC[C@H](O)CN2C(=O)C2CCOCC2)O1	FGF22 binding-1 27 (no result: Vif inh) | FGF22 binding-2 inactive | TSA no protein inactive
Cc1ccccc1NC(=O)CCC(=O)N/N=C/c1cc([N+](=O)[O-])ccc1O	none (no result: F508del corr, FGF22 binding-1)
CO[C@@H]1CN(C)C(=O)c2ccc(NC(=O)C3CCOCC3)cc2OC[C@@H](C)N(C)C[C@@H]1C	none (no result: FGF22 binding-1, Vif inh)
c1ccc(-c2csc(Nc3ccccn3)n2)cc1	none
C[C@@H]1CN([C@@H](C)CO)C(=O)Cc2cc(NC(=O)C3CC3)ccc2O[C@H]1CN(C)Cc1ccc(Cl)c(Cl)c1	FGF22 binding-1 3.1 (no result: Vif inh) | FGF22 binding-2 inactive | TSA no protein inactive
CCCn1c(N)c(C(=O)CSc2nnc(C3CC3)n2-c2ccccc2)c(=O)[nH]c1=O	none
COc1ccc(-c2cn3ccccc3n2)cc1	none
C[C@@H]1CN([C@H](C)CO)C(=O)c2c(c3ccccc3n2C)-c2ccccc2CO[C@H]1CN(C)C(=O)C1CC1	none (no result: Vif inh)
CC(C)N(Cc1ccccc1)C(=O)COC(=O)C1CCN(c2ccc(C(F)(F)F)cn2)CC1	FGF22 binding-1 1.5 (no result: Vif inh) | FGF22 binding-2 inactive | TSA no protein inactive
CN1CCN(C(=O)C[C@@H]2CC[C@H]3[C@@H](COC[C@@H](O)CN3Cc3cccc(F)c3)O2)CC1	none (no result: Vif inh)
Cc1ccc(NC(=O)COC(=O)/C=C/c2ccco2)cc1S(=O)(=O)N(C)C	none (no result: F508del corr, FGF22 binding-1)
C/C=C/c1ccccc1[C@@H]1[C@@H](C#N)N(C(C)=O)[C@@H]1CO	FGF22 binding-1 1.3 (no result: Vif inh) | FGF22 binding-2 inactive | TSA no protein inactive
CC(C)NC(=O)N1[C@H](CO)[C@H](c2ccccc2-c2ccc(F)cc2)[C@@H]1C#N	FGF22 binding-1 1.8 (no result: Vif inh) | FGF22 binding-2 inactive | TSA no protein inactive
CN(C)C(=O)c1cccc(-c2ccccc2[C@@H]2[C@@H](C#N)N(C(=O)C3CCCCC3)[C@@H]2CO)c1	none (no result: Vif inh)
COc1cc(N2N=C(c3ccccc3)CC2c2ccccc2)c(C=O)cc1C=O (stereo not drawn)	none

High-throughput results from PubChem.
